Bioassay records from PubChem.
CHX counter – Cycloheximide Counterscreen for Small Molecule Inhibitors of Shiga Toxin. cell reporter, cycloheximide protein synthesis inhibition counterscreen. max response, %. 300,000 compounds, 12% hits; in the data active = max response mostly above about 13%, no sharp cut-off; inactive = mostly below about 14%; note: read at 38.3 µM for the half of the compounds with a filed dose
Pf growth 96h – Primary qHTS for delayed death inhibitors of the malarial parasite plastid, 96 hour incubation; Potency, µM (series often up to 28.7 µM), hits mostly inhibitors; P. falciparum luciferase reporter growth, 96 h; 320,000 compounds, 6.9% hits; AID 504834, 2011
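Readout is luminescence from an integrated firefly luciferase in P. falciparum. Red cells, 2% hematocrit and 0.05% parasitemia final, were cultured with compound through two parasite generations (96 hours) at 37 C, 5% CO2.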
LmPK inhibitor – qHTS Assay for Inhibitors of Leishmania Mexicana Pyruvate Kinase (LmPK). purified LmPK, Kinase-Glo ATP luminescence, 1 h. AID 1721, 2009. Potency, µM (highest dose often 57.5 µM), actives largely listed as inhibitors. Q27686. 290,000 compounds, 0.37% hits
Target sequence (Q27686 whole entry, looked up): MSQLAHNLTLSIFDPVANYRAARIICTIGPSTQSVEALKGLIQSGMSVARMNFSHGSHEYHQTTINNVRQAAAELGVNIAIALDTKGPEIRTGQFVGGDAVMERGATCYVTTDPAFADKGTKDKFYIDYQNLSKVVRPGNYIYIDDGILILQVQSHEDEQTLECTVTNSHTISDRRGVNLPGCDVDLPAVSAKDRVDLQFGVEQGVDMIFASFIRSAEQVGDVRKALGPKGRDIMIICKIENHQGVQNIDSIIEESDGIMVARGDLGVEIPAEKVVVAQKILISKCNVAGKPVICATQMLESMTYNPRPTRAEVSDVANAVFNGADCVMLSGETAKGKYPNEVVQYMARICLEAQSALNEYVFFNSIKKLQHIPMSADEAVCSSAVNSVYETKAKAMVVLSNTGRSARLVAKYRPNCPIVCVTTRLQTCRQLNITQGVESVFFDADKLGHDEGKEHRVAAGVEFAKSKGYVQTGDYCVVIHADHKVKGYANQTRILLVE
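Purified LmPK (0.1 nM) converted ADP (0.1 mM) to ATP with PEP (0.5 mM) in imidazole buffer pH 7.2 with KCl and MgCl2, 1 h at room temperature. ATP was read by Kinase-Glo luminescence; data normalized to uninhibited and no-enzyme controls.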
Pf growth 48h – Primary qHTS for delayed death inhibitors of the malarial parasite plastid, 48 hour incubation; P. falciparum luciferase growth in erythrocytes, 48 h; Potency, µM (top dose mostly 28.7 µM), hits mostly inhibitors; 310,000 compounds, 5.9% hits
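A one-generation exposure of luciferase-tagged malaria parasites in RPMI 1640/Albumax erythrocyte culture, 37 C and 5% CO2. Inhibition is inferred from decreased luminescence after adding detection reagent.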
Shiga toxin inh – A qHTS for Small Molecule Inhibitors of Shiga Toxin. inhibition, % at 38.7 µM. Vero cells, Shiga toxin protein synthesis inhibition reporter. AID 2315, 2010. 290,000 compounds, 9.2% hits; in the data active = inhibition mostly above about 28%, no sharp cut-off; inactive = mostly below about 43%
Numbers stand for hits. Most compounds without a hit are left out; they make up all but 22% or so of the library. Unless noted, calls come from the whole dose curve; as a rule, active = well fitted inhibition curve with a large enough effect; inconclusive = small, poorly fitted or top-dose-only effect, or another doubt; inactive = no such curve, though single readings can be large or run the other way.

Results for CC(C)(C)c1ccc(C(=O)NCCC(=O)Nc2cc(Cl)ccc2N2CCOCC2)cc1 ?
Pf growth 96h: inconclusive; Pf growth 48h: 13.1µM

What do the screens show for `Nc1nonc1C(=O)N/N=C/c1ccc(Br)o1`?
CHX counter: 39; Pf growth 96h: inactive; LmPK inhibitor: inactive; Pf growth 48h: inactive; Shiga toxin inh: 72

Results for Cc1cccc(NC(=O)CCS(=O)(=O)c2ccc3c(c2)oc(=O)n3C)c1 ?
CHX counter: inactive; Pf growth 96h: 8.28µM; LmPK inhibitor: inactive; Pf growth 48h: inactive; Shiga toxin inh: inactive

Results for CC(C)(C)NC(=O)[C@@H]1CC[C@@H]2[C@@H]3CC[C@@H]4NC(=O)C=C[C@@]4(C)[C@H]3CC[C@]21C ?
Pf growth 96h: inactive; Pf growth 48h: inactive

Results for CC(C)NC(=O)c1onc(CSc2cccc(F)c2)c1C(=O)O ?
CHX counter: inactive; Pf growth 96h: inconclusive; LmPK inhibitor: inactive; Pf growth 48h: inconclusive; Shiga toxin inh: inactive

Results for CCOC(=O)c1ccc(NC(=O)NCCc2cnc[nH]2)cc1 ?
CHX counter: inactive; Pf growth 96h: inconclusive; LmPK inhibitor: inactive; Pf growth 48h: inactive; Shiga toxin inh: inactive

How did COc1ccc(CN(C(=O)c2cc(=O)c3ccccc3o2)C2CCS(=O)(=O)C2)cc1OC (stereo not drawn) do in these assays?
CHX counter: inactive; Pf growth 96h: inactive; LmPK inhibitor: inactive; Pf growth 48h: inactive; Shiga toxin inh: inactive

What do the screens show for `CCNC(=S)NNC(=O)c1cc(-c2ccccc2C)nc2ccccc12`?
CHX counter: inactive; Pf growth 96h: inconclusive; LmPK inhibitor: inactive; Pf growth 48h: inconclusive; Shiga toxin inh: inactive

How did CCn1c(SCc2cc(=O)[nH]c3ccccc23)nnc1C1CC1 do in these assays?
CHX counter: inactive; Pf growth 96h: inactive; LmPK inhibitor: inactive; Pf growth 48h: inactive; Shiga toxin inh: inactive

How did CNC(=S)NNC(=O)c1ccccc1Br do in these assays?
CHX counter: inactive; Pf growth 96h: 9.3µM; LmPK inhibitor: inactive; Pf growth 48h: inactive; Shiga toxin inh: inactive

Results for Cc1ccc(Cn2nnc3c(=O)[nH]c(C4CCN(S(=O)(=O)c5cc(C)ccc5C)CC4)nc32)cc1 ?
CHX counter: inactive; LmPK inhibitor: inactive; Pf growth 48h: 5.2µM; Shiga toxin inh: inactive

What do the screens show for `CCOC(=O)C1C(O)=CC(=O)CC1c1ccccc1` (stereo not drawn)?
Pf growth 96h: inactive; Pf growth 48h: inconclusive

What do the screens show for `CCOC(=O)N1CCN(C(=O)Cn2nc(C)c3sc4ccccc4c3c2=O)CC1`?
CHX counter: inactive; Pf growth 96h: 10.4µM; LmPK inhibitor: inactive; Pf growth 48h: inconclusive; Shiga toxin inh: inactive

How did CCN(C(=S)NC(=O)C1CC1)c1ccccc1 do in these assays?
CHX counter: inactive; Pf growth 96h: inactive; LmPK inhibitor: inactive; Pf growth 48h: inactive; Shiga toxin inh: inactive

How did Cc1ccc([N+](=O)[O-])c(OCCN2CCNCC2)c1 do in these assays?
CHX counter: inactive; Pf growth 96h: 2.3µM; LmPK inhibitor: inactive; Pf growth 48h: inactive; Shiga toxin inh: inactive

Results for OC[C@H](O)[C@H](O)[C@@H](O)[C@@H](O)[C@@H]1SC(c2ccccc2)=NN1c1ccccc1 ?
CHX counter: inactive; Pf growth 96h: inconclusive; LmPK inhibitor: inactive; Pf growth 48h: 13.1µM; Shiga toxin inh: inactive

Results for Cc1ccccc1OCC(O)CN(CCO)Cc1ccccc1 (stereo not drawn) ?
CHX counter: inactive; Pf growth 96h: inconclusive; LmPK inhibitor: inactive; Pf growth 48h: inconclusive; Shiga toxin inh: inactive

Results for Cc1ccc(Cn2nnc3c(=O)[nH]c(C4CCN(S(=O)(=O)c5ccc(F)cc5)CC4)nc32)cc1 ?
CHX counter: inactive; LmPK inhibitor: inactive; Pf growth 48h: inactive; Shiga toxin inh: inactive

How did CCN1C(=O)N(CC)C(=O)C2(Cc3ccccc3N3CCN(c4ccccc4)CC32)C1=O (stereo not drawn) do in these assays?
CHX counter: 36; Pf growth 96h: inconclusive; LmPK inhibitor: inactive; Pf growth 48h: inconclusive; Shiga toxin inh: 70

What do the screens show for `Cc1ccc(NC(=O)COc2ccc(-n3cnnn3)cc2)cc1C`?
CHX counter: inactive; LmPK inhibitor: inactive; Pf growth 48h: inactive; Shiga toxin inh: inactive

How did Cc1ccc(OCC(=O)NNC(=O)c2cccnc2)cc1C do in these assays?
CHX counter: inactive; Pf growth 96h: inactive; LmPK inhibitor: inactive; Pf growth 48h: inactive; Shiga toxin inh: inactive

Results for C[C@@H](NC(=O)c1nc[nH]c1C(=O)NCC(=O)OC(C)(C)C)c1ccccc1 ?
CHX counter: inactive; Pf growth 96h: inactive; LmPK inhibitor: inactive; Pf growth 48h: inactive; Shiga toxin inh: inactive

Results for COc1ccc(CCNC(=O)CSc2nc3cc(Cl)ccc3o2)cc1OC ?
CHX counter: inactive; LmPK inhibitor: inactive; Pf growth 48h: inactive; Shiga toxin inh: inactive

How did CCSc1nc2sc3c(c2c(=O)n1-c1ccccc1)CCN(C)C3 do in these assays?
CHX counter: inactive; Pf growth 96h: inactive; LmPK inhibitor: inactive; Pf growth 48h: 3.29µM

What do the screens show for `Nc1nonc1C(=O)N/N=C/c1ccc(-c2ccc(Cl)c(C(=O)O)c2)o1`?
CHX counter: 14; Pf growth 96h: inconclusive; LmPK inhibitor: inactive; Pf growth 48h: inactive; Shiga toxin inh: 48

What do the screens show for `CCOc1ccc(NC(=O)CN2CCN(C(=O)C3CCCO3)CC2)cc1` (stereo not drawn)?
CHX counter: inactive; Pf growth 96h: inconclusive; LmPK inhibitor: inactive; Pf growth 48h: inactive; Shiga toxin inh: inactive

Results for CN(CC(=O)Nc1cccc(S(=O)(=O)N2CCCCC2)c1)Cc1ccc(F)cc1 ?
Pf growth 96h: 9.28µM; Pf growth 48h: 13.1µM

What do the screens show for `Cc1noc(C)c1CSc1nc2ccccc2c(=O)n1-c1ccccc1`?
CHX counter: inactive; Pf growth 96h: inactive; LmPK inhibitor: inactive; Shiga toxin inh: inactive

How did CCOC(=O)c1c(NC(=O)COc2cccc3c2CCN(C)C3=O)sc2c1CCC2 do in these assays?
CHX counter: inactive; Pf growth 96h: 13µM; LmPK inhibitor: inactive; Pf growth 48h: inconclusive; Shiga toxin inh: inactive

What do the screens show for `CC1=C(C(=O)Nc2ccccc2)C(c2sccc2C)n2nnnc2N1` (stereo not drawn)?
CHX counter: inactive; Pf growth 96h: inactive; LmPK inhibitor: inactive; Shiga toxin inh: inactive

How did Cc1ccc(CCC(=O)Nc2ccccc2F)s1 do in these assays?
CHX counter: 32.4; Pf growth 96h: inactive; LmPK inhibitor: inconclusive; Pf growth 48h: inactive; Shiga toxin inh: 92.6

Results for COc1ccc(OCCCC(=O)OCC(=O)c2ccc3c(c2)NC(=O)CO3)cc1 ?
Pf growth 96h: inactive; Pf growth 48h: inactive
